Data from a collection of fitness landscapes (doi:10.1016/j.celrep.2020.107928).
Over roughly 81,000 sequences, “one-hybrid fitness for binding parS DNA” has its median near -0.17; the highest 2% begin near 0.51. Only a selection was taken, and the highest values are over-represented in it overall.

B1: Caulobacter ParB omega fusion; a variant is named by its letters at X, in order, B8GW30 (parent)
chain: MESVVVGEPGMSEGRRGLGRGLSALLGEVDAAPAQAPGEQLGGSREAPIEILQRNPDQPRRTFREEDLEDLSNSIREKGVLQPILVRPSPDTAGEYQIVAGERAWRAAQRAGLKTVPIMVRELDDLAVLEIGIIENVQRADLNVLEEALSYKVLMEKFERTQENIAQTIGKSXSHVANXMRLLXLPDEVQSYLVSGELTAXHARAIAAAADPVALAKQIIEGGLSVRETEALARKAPNLSAGKSKGGRPPRVKDTDTQALESDLSSVLGLDVSIDHRGSTGTLTITYATLEQLDDLCNRLTRGI

Variants of: B1
Assay: one-hybrid fitness for binding parS DNA (scaled: cognate 1, non-cognate 0); higher = stronger binding
Conditions: with parS DNA site
Method in brief: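 On M9-minus-histidine containing 0.1 mM IPTG and 5 mM 3-AT, E. coli USO cells with a HIS3 reporter, site 19 bp from the promoter, grew 48 hours at 37°C to select Caulobacter ParB libraries randomised at four specificity codons. Plasmids from before and after were Illumina-sequenced, with three replicate libraries pooled and variants under 10 reads left out. Fitness is the log change in variant-to-wild-type read ratio, rescaled against cognate and non-cognate.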

one-hybrid fitness for binding parS DNA, 0.57:
RFNA

one-hybrid fitness for binding parS DNA, 0.998:
RLQC
RSGG

one-hybrid fitness for binding parS DNA, 0.936:
RCQT

one-hybrid fitness for binding parS DNA, 0.991:
RTTC

one-hybrid fitness for binding parS DNA, 0.874:
RSQT

one-hybrid fitness for binding parS DNA, 0.29:
RWDA

one-hybrid fitness for binding parS DNA, 0.962:
RITC

one-hybrid fitness for binding parS DNA, 0.259:
RMVF

one-hybrid fitness for binding parS DNA, 0.243:
RNAM

one-hybrid fitness for binding parS DNA, 0.805:
RQIG

one-hybrid fitness for binding parS DNA, 0.825:
RKQC

one-hybrid fitness for binding parS DNA, 1.02:
RMQC
RIGG
RCDS

one-hybrid fitness for binding parS DNA, 0.951:
RHQC

one-hybrid fitness for binding parS DNA, 0.908:
RCNS

one-hybrid fitness for binding parS DNA, 0.686:
RNAT

one-hybrid fitness for binding parS DNA, 0.495:
RLQY

one-hybrid fitness for binding parS DNA, 0.573:
RNFT

one-hybrid fitness for binding parS DNA, 0.927:
RHVS

one-hybrid fitness for binding parS DNA, 0.619:
RCYA

one-hybrid fitness for binding parS DNA, 0.302:
RHVN

one-hybrid fitness for binding parS DNA, 0.474:
RWRA

one-hybrid fitness for binding parS DNA, 0.425:
RWNA

one-hybrid fitness for binding parS DNA, ≤ 0.2:
TCGR
KIYR
FHCT
NRQF
THLI
RMEQ
QDTM
VKRS
HTGH
RANH
RADH
RADP
RANP
YHVS
SKAT
RCTR
DCPY
CRRI
REQT
RDQT
RSQK
RPQT
MKGT
PHAA
CNAG
SQES
CCPY
RKVF
RKKD
RKKP
NRVQ
PLNP
RHQD
RKQQ
REQC
RIQQ
RSQQ
RHQP
VCLS
NNQG
QKHV
RMQF
NRQC
RMQL
RLQQ
RPQC
RDQC
RRQR
NGPC
QQNS
IKKF
DIKG
YPGG
FNTL
LPNG
RPDA
RPNA
RENA
RPRA
YTPK
NRGR
WRHM
TEAW
HGTW
PNLY
DLLY
RDRA
RDDA
REDA
KFNA
CFAA
RNLW
NVSV
DDCG
KMYG
QRCI
APES
SERT
LITT
MNRC
DIAI
ACMT
YQQG
RSPA
DSYA
RHVD
RHKP
KQDV
HTPC
AALR
WLII
YSML
RMVR
RMKD
TDKS
CMDR
TNLK
RLIP
RLPD
IHED
PMWM
RFKD
NFVG
NFKG
LLAH
KLSS
YSYS
RRVR
RRKK
RRKF
RRVQ
LFLG
SWLK
PTSL
QPAA
FRES
PPSL
SYQW
DTNA
NTNA
WHYV
HFVM
QFAC
RSGK
RIGD
RDGG
RPGG
HLHN
EVNR
RCWR
NFVA
MAPR
YLCV
DLKG
TWYC
TAYD
PPTG
RQPD
RQPH
RQIH
LCRT
CNIR
TNIS
ASKM
RPDS
RPNS
RSND
RSDP
RCNP
RSDH
FIST
SDVE
QNER
HDLW
GHTP
IPGC
FIPR
LDNV
RTTQ
RMTR
RITR
RMTP
RETC
RSTQ
QHHF
PRIV
VMLC
DQKI
NPVG
FASY
GGAS
RDTC
RPTC
RHTH
RKTP
NRTC
RRTR
MMQL
GRRM
RHSV
AKSG
REHW
EAGS
KYAG
ELVS
SVCS
LPIR
GTYV
VEST
SGLP
RATP
NFTC
REFP
GDAW
RNFK
RNAK
RNFF
VNTS
NGQK
QLDA
AVCE
APET
RRTH
RRTQ
RRTD
RRTP
APDT
CSER
DLWS

one-hybrid fitness for binding parS DNA, 0.95:
RFTC

one-hybrid fitness for binding parS DNA, 0.77:
RFVG

one-hybrid fitness for binding parS DNA, 0.365:
RHKN

one-hybrid fitness for binding parS DNA, 0.942:
RKVG

one-hybrid fitness for binding parS DNA, 0.966:
RADS

one-hybrid fitness for binding parS DNA, 0.719:
RCNA

one-hybrid fitness for binding parS DNA, 0.988:
RFKG

one-hybrid fitness for binding parS DNA, 0.875:
RMVT

one-hybrid fitness for binding parS DNA, 0.46:
RFDA

one-hybrid fitness for binding parS DNA, 0.793:
RKTC

one-hybrid fitness for binding parS DNA, 0.605:
RSRA

one-hybrid fitness for binding parS DNA, 0.235:
RGDA

one-hybrid fitness for binding parS DNA, 0.336:
RKTN

one-hybrid fitness for binding parS DNA, 0.436:
RATN

one-hybrid fitness for binding parS DNA, 0.959:
RSNS

one-hybrid fitness for binding parS DNA, 0.2:
REGG

one-hybrid fitness for binding parS DNA, 0.982:
RATC

one-hybrid fitness for binding parS DNA, 0.225:
RGYA
RLPN

one-hybrid fitness for binding parS DNA, 0.346:
RLTM

one-hybrid fitness for binding parS DNA, 0.248:
RQIN

one-hybrid fitness for binding parS DNA, 0.985:
RMTC

one-hybrid fitness for binding parS DNA, 0.695:
RRTN

one-hybrid fitness for binding parS DNA, 0.204:
RLGH
RCDP

one-hybrid fitness for binding parS DNA, 0.246:
RIGH

one-hybrid fitness for binding parS DNA, 0.86:
RLPS

one-hybrid fitness for binding parS DNA, 0.203:
RSNH

one-hybrid fitness for binding parS DNA, 0.602:
RSYA

one-hybrid fitness for binding parS DNA, 0.946:
RHTC

one-hybrid fitness for binding parS DNA, 0.26:
RFVN

one-hybrid fitness for binding parS DNA, 0.651:
RRTS

one-hybrid fitness for binding parS DNA, 0.469:
RLGN

one-hybrid fitness for binding parS DNA, 0.514:
RQPG

one-hybrid fitness for binding parS DNA, 0.443:
RITY

one-hybrid fitness for binding parS DNA, 0.764:
RMKT

one-hybrid fitness for binding parS DNA, 0.415:
RTTN

one-hybrid fitness for binding parS DNA, 0.405:
RFTN

one-hybrid fitness for binding parS DNA, 0.596:
RSNA

one-hybrid fitness for binding parS DNA, 0.777:
RHKS

one-hybrid fitness for binding parS DNA, 0.958:
RSQC

one-hybrid fitness for binding parS DNA, 0.412:
RKVY

one-hybrid fitness for binding parS DNA, 0.836:
RRVG

one-hybrid fitness for binding parS DNA, 1:
RIQC
RLIS
RCTC
RLTC

one-hybrid fitness for binding parS DNA, 0.227:
CLRH

one-hybrid fitness for binding parS DNA, 0.38:
RLIN

one-hybrid fitness for binding parS DNA, 0.554:
RTDA

one-hybrid fitness for binding parS DNA, 1.01:
RCGG

one-hybrid fitness for binding parS DNA, 0.616:
RRTC

one-hybrid fitness for binding parS DNA, 0.802:
RKKG

one-hybrid fitness for binding parS DNA, 0.394:
RGNA

one-hybrid fitness for binding parS DNA, 0.796:
RCRA

one-hybrid fitness for binding parS DNA, 0.994:
RCQC

one-hybrid fitness for binding parS DNA, 0.939:
RSDS

one-hybrid fitness for binding parS DNA, 0.995:
RLGG

one-hybrid fitness for binding parS DNA, 0.496:
RGRA

one-hybrid fitness for binding parS DNA, 0.97:
RSTC

one-hybrid fitness for binding parS DNA, 0.708:
RRKG

one-hybrid fitness for binding parS DNA, 0.43:
RLTN

one-hybrid fitness for binding parS DNA, 0.4:
RKQY

one-hybrid fitness for binding parS DNA, 0.63:
RRQC

one-hybrid fitness for binding parS DNA, 0.391:
RMKM

one-hybrid fitness for binding parS DNA, 0.567:
RCDA

one-hybrid fitness for binding parS DNA, 0.96:
RANS

one-hybrid fitness for binding parS DNA, 0.41:
RHTY

one-hybrid fitness for binding parS DNA, 0.301:
RCYH

one-hybrid fitness for binding parS DNA, 0.722:
RTNA

one-hybrid fitness for binding parS DNA, 0.442:
RIQY

one-hybrid fitness for binding parS DNA, 0.515:
RSDA
